{
  "source": "PubChem BioAssay (EPA / NIEHS)",
  "note": "“And” between values parts separate entries of the source, which are not always exact repeats. Equal values may be shown once. The source made the active and inactive calls. Rule for the calls: active = hit-call score of the fitted dose curve at least 0.9, where 1 is the maximum; inactive = score below 0.9.",
  "data": [
    {"read-out": "Tumor necrosis factor (Homo sapiens) (UniProt P01375)", "assay": "BSK_BT_xTNFa: BioMAP Diversity Plus: BT Assay for Tumor necrosis factor alpha (TNF-alpha) Biomarker Activity (AID 2284230)", "settings": "primary human B cells with PBMC", "description": "BSK_BT is a cell-based, multiplexed-readout assay that uses B cell and peripheral blood mononuclear cells, a human vascular primary cell co-culture, with measurements taken at 24 hours after chemical dosing in a microplate: 96-well plate.BSK_BT_xTNFa is an assay component of the BSK_BT assay. It measures secreted TNF-alpha related to regulation of gene expression using LumineX xMAP technology.Data from the assay component BSK_BT_xTNFa was analyzed at the endpoint, BSK_BT_xTNFa, in the positive analysis fitting direction relative to DMSO as the negative control and baseline of activity. Using a type of cytokine quantitation reporter, gain or loss-of-signal activity can be used to understand protein changes. To generalize the intended target to other relatable targets, this assay endpoint is annotated to the 'cytokine' intended target family, where the subfamily is 'inflammatory factor'.\nThe levels of cell surface (or secreted, indicated by the prefix \"s\") biomarker endpoints were measured by ELISA. Overt cytotoxicity to cells in confluent adherent cultures (all systems other than the BT system) was assessed by measuring total protein levels using sulforhodamine B (SRB) staining in parallel cultures at the time of biomarker measurements, indicated as SRB endpoints. For proliferation assays for adherent cell types, individual cell types are cultured at sub-confluence and relative cell numbers quantified by SRB staining at time points optimized for each system (48 h: 3C and CASM3C systems; 72 h: BT and HDF3CGF systems; 96 h: SAg system). SRB was performed by staining cells with 0.1% SRB after fixation with 10% TCA and reading wells at 560 nm.Viability and proliferation of PBMC (T cells) was quantified by Alamar Blue reduction for the SAg and BT systems. For PBMC viability (referred to as PBMC Cytotoxicity within the assay endpoint names), cells were plated (75,000/well in a 96-well plate) and then chemical samples added for 1 h before addition of activators, SEB and TSST-1 (20 ng/mL final concentration each). Cells were incubated for 90 h. Then, Alamar Blue (20 uL/well) (Invitrogen, Cat DAL1100) was added for 6 h, and the plates were read with a fluorescence microplate reader at 546/580 nm (excitation/emission). For PBMC proliferation, cells were plated and activated as above but incubated for only 16 h prior to addition of Alamar Blue. Plates were read after 6 h.", "values": [
      {"smiles": "CC[N+](CC)(CC(=O)Nc1c(C)cccc1C)Cc1ccccc1", "outcome": "inactive"},
      {"smiles": "Cc1cccnc1", "outcome": "inactive"},
      {"smiles": "O=C(C(=O)c1ccccc1)c1ccccc1", "outcome": "inactive"},
      {"smiles": "CCCCCCCCCCCCCCCCCC[N+](C)(C)C", "AC50": "2.62 µM (active)"},
      {"smiles": "OC(C(F)(F)F)(C(F)(F)F)C(O)(C(F)(F)F)C(F)(F)F", "AC50": "41.9 µM (active) and 40.2 µM (active)"},
      {"smiles": "COC(=O)/C=C\\C(=O)OC", "outcome": "inactive"},
      {"smiles": "Sc1nc2ccccc2s1", "outcome": "inactive"},
      {"smiles": "CCCCCCC(O)CCCCCCCCCCC(=O)OC", "note": "(stereo not given)", "outcome": "inactive"},
      {"smiles": "CCCCCCCCCC/C=C/C1CC(=O)OC1=O", "note": "(stereo not given)", "outcome": "inactive"},
      {"smiles": "CCCCCCCCCCC1CO1", "note": "(stereo not given)", "outcome": "inactive"},
      {"smiles": "Oc1cccc2ccccc12", "outcome": "inactive"},
      {"smiles": "CN(C)c1ccc(C(c2ccccc2)c2ccc(N(C)C)cc2)cc1", "AC50": "33.1 µM (active)"},
      {"smiles": "CC(C)CC(=O)CC(C)CC(C)C", "note": "(stereo not given)", "outcome": "inactive"},
      {"smiles": "Cc1cc(-n2nc3ccc(Cl)cc3n2)c(O)c(C(C)(C)C)c1", "outcome": "inactive"},
      {"smiles": "CN(C)CCC(c1ccc(Cl)cc1)c1ccccn1", "note": "(stereo not given)", "outcome": "inactive"}
    ]}
  ]
}
